FLuc counter: qHTS profiling assay for firefly luciferase inhibitor/activator using purifed enzyme and Km concentrations of substrates (counterscreen for miR-21 project). Luciferin 4-monooxygenase (Photinus pyralis), P08659. purified FLuc, Km substrates, luminescence inhibition. Potency, µM (series often up to 57.5 µM), without a hit: at the highest dose activity change, negative = inhibition, actives largely listed as inhibitors. hit rate 6.9% among 360,000. AID 588342, 2011;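 further: plate controls were vehicle for no effect and reference inhibitor for full effect; nearly all actives have a fitted effect of over 55% in size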
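Biochemical qHTS of compounds, final roughly 60 µM downward over six points, against 10 nM purified firefly luciferase using Km concentrations of substrates (10 uM D-luciferin, 10 uM ATP) in Tris acetate pH 7.5 buffer; luminescence output.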
NPC1 prom act: qHTS Assay for NPC1 Promoter Activators; Potency, µM (highest dose often 9.22 µM), inactives show at the top dose activation, usual class: activators; hit rate 2.4% among 320,000; Huh7 NPC1 promoter luciferase reporter, 24 h; AID 485313, 2010; further: % of control where 0% means no effect; nearly all actives have a fitted effect of over 60% in size
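NPC1 promoter–luciferase Huh7 cells; 24 h compound; luminescence.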
ELG1 repair inh: qHTS screen for small molecules that inhibit ELG1-dependent DNA repair in human embryonic kidney (HEK293T) cells expressing luciferase-tagged ELG1 | hit rate 2.3% among 330,000 | AID 504467, 2011 | Potency, µM (top dose mostly 46.1 µM), for inactives: at the highest dose activity change, negative = inhibition, actives largely listed as inhibitors | HEK293T ELG1-luciferase reporter, luminescence, 16 h; DNA damage induced by 5-fluorouridine; further: on the % scale 0 is the no-effect control and ±100 the full control effect; nearly all actives have a fitted effect of over 55% in size
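In this reporter screen, reduction of luminescence relative to DMSO vehicle indicated activity. Compounds and 5-fluorouridine were added together to 2,000 cells per well, incubated for 16 hr at 37 °C, then developed with ONE-Glo.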
Rab9 prom act: qHTS Assay for Rab9 Promoter Activators; Huh7 Rab9 promoter-luciferase reporter, luminescence, 24 h; Potency, µM (titrated, usually from 9.22 µM), for the others: at the top dose activation, negative = inhibition, hits mostly activators; hit rate 2.8% among 320,000; further: % of control where 0% means no effect; nearly all actives have a fitted effect of over 60% in size
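Huh7 cells stably carrying a Rab9 promoter-luciferase reporter, 1500 cells per well in OP-MEM I with 10% FBS, treated with compound 24 hours at 37C. Luciferase activity read by luminescence after 10 minutes with Amplite reagent.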
SMN2 splice up: qHTS Assay for Enhancers of SMN2 Splice Variant Expression. Potency, µM (titrated, usually from 46.1 µM), for the others: at the top dose activity change, positive = activation, most hits filed as activators. HEK293 SMN2-luciferase splicing reporter, luminescence, 30-36 h. hit rate 2.8% among 210,000; further: % of control where 0% means no effect; nearly all actives have a fitted effect of over 55% in size
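HEK293 cells carry an SMN2 minigene-luciferase reporter in which exon 7 inclusion puts luciferase in frame. Cells were seeded at 2000 cells/well, attached for 10-12 hours, then exposed to compounds for 30-36 hours at 37C before ONE-Glo luminescence.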
ELG1 genotox: qHTS screen for small molecules that induce genotoxicity in human embryonic kidney (HEK293T) cells expressing luciferase-tagged ELG1; HEK293T ELG1-luciferase reporter, luminescence, 16 h; Potency, µM (titrated, usually from 46 µM), for the others: at the highest dose activity change, positive = activation, most hits filed as activators; hit rate 1.3% among 330,000; AID 504466, 2011; further: % of control where 0% means no effect; nearly all actives have a fitted effect of over 60% in size
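DMSO vehicle served as control against compound-treated ELG1-luciferase HEK293T cells; exposure lasted 16 hr at 37 °C and 5% CO2, followed by ONE-Glo luminescence detection after 30 min.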
ELG1 FLuc counter: qHTS screen for small molecules that inhibit ELG1-dependent DNA repair: Hit Confirmation in Cell-Based Luciferin Assay; shares compounds with ELG1 repair inh; cell-free firefly luciferase luminescence counter-screen, ViewLux; Potency, µM (top dose mostly 46.1 µM), without a hit: top-dose activity change, negative = inhibition, most hits filed as inhibitors; hit rate 3% among 350; further: on the % scale 0 is the no-effect control and ±100 the full control effect
ELG1-Luc inh: HTS assay for small molecules that inhibit ELG1-dependent DNA repair in human embryonic kidney (HEK293T) cells expressing luciferase-tagged ELG1: Hit Confirmation; shares compounds with ELG1 repair inh; HEK293T ELG1-luciferase levels, luminescence; cells co-treated with 5-fluorouridine; Potency, µM (series often up to 46.1 µM), for the others: at the top dose activity change, negative = inhibition, most hits filed as inhibitors; hit rate 68% among 670; AID 624248, 2012; further: on the % scale 0 is the no-effect control and ±100 the full control effect; nearly all actives have a fitted effect of over 55% in size
ELG1-Luc MMS: confirmation of human ELG1 repair inhibitors, MMS stimulated. shares compounds with ELG1 repair inh. HEK293T luciferase-tagged ELG1 level, MMS stimulated. Potency, µM (doses to about 46.1 µM), for the others: at the highest dose activity change, negative = inhibition, most hits filed as inhibitors. hit rate 53% among 670; further: on the % scale 0 is the no-effect control and ±100 the full control effect; nearly all actives have a fitted effect of over 60% in size
ELG1 5-FU: qHTS screen for small molecules that inhibit ELG1-dependent DNA repair: Hit Confirmation with 5FU Viability; shares compounds with ELG1 repair inh; cell viability with 5-FU, ELG1-dependent repair; Potency, µM (highest dose often 46.1 µM), for inactives: at the top dose activity change, negative = viability loss, hits mostly cytotoxic; 670 tested, under 10 active; AID 624250, 2012;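 further: ELG1-luc HEK293T cells cotreated with 5-fluorouridine at 10 µM final; viability measured 16 h after compound addition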
ELG1 MMS viab: qHTS screen for small molecules that inhibit ELG1-dependent DNA repair: Hit Confirmation with MMS Viability | Potency, µM (top dose mostly 46.1 µM), without a hit: at the highest dose activity change, negative = viability loss, hits mostly cytotoxic | Cell viability with MMS, ELG1-dependent DNA repair | hit rate 33% among 670 | shares compounds with ELG1 repair inh | AID 624251, 2012;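 further: ELG1-luc HEK293T cells co-treated with 10 µM MMS; viability read 16 h after compound addition; on the % scale 0 is the no-effect control and ±100 the full control effect; nearly all actives have a fitted effect of over 60% in size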
Cell viab unstim: qHTS screen for small molecules that inhibit ELG1-dependent DNA repair: Hit Confirmation with Unstimulated Viability Assay; shares compounds with ELG1 repair inh; cell viability counter-screen, unstimulated, luminescence; Potency, µM (highest dose often 45.9 µM), without a hit: top-dose activity change, negative = loss of viability, hits mostly cytotoxic; hit rate 8% among 900;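 further: compound exposure lasted 16 hours before reading; on the % scale 0 is the no-effect control and ±100 the full control effect; nearly all actives have a fitted effect of over 55% in size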
FLuc enzyme: qHTS screen for small molecules that inhibit ELG1-dependent DNA repair: Hit Confirmation in Biochemical Luciferin Assay. Potency, µM (titrated, usually from 57.5 µM), for the others: top-dose activity, negative = inhibition, usual class: inhibitors. shares compounds with ELG1 repair inh. purified firefly luciferase, luminescence counter-screen. hit rate 10% among 350; further: on the % scale 0 is the no-effect control and ±100 the full control effect
Numbers without * were called inactive; ? = inconclusive; · = not tested or not shown. A selection: hits, their analogues and other compounds. The true share with any hit is near 9.2%. The call rests on the fitted dose curve; in most records, active means well fitted curve in the direction sought with a large enough effect; inconclusive means small, poorly fitted or top-dose-only effect, or another doubt; inactive means no such curve, though single readings can be large; an effect the other way counts as inactive or inconclusive. Potency means the concentration at half of the fitted maximal effect.

SMILES	FLuc counter	NPC1 prom act	ELG1 repair inh	Rab9 prom act	SMN2 splice up	ELG1 genotox	ELG1-Luc inh	ELG1-Luc MMS	ELG1 5-FU	ELG1 MMS viab	Cell viab unstim	others
CCN(CC)CCCNC(=O)CCC(=O)Nc1ccc2nc(N3CCCCC3)cc(C)c2c1	-3.6%	12.4%	?	-6.4%	-7.3%	6.9%	·	·	·	·	·
COc1ccc(C(=O)NN)cc1	-9.8%	-3.3%	?	-1.2%	·	0.8%	·	·	·	·	·
Cc1nc(N)nc(N)c1/C=C/C(C)(C)c1ccc(Cl)cc1	4.5%	-10.8%	0.231µM*	-26.3%	-52.6%	-16.8%	7.92µM*	14.1µM*	?	?	0.0561µM*	ELG1 FLuc counter=?;FLuc enzyme=6.0%
O=C(/C=C\c1cn(-c2ccccc2)nc1-c1ccc2c(c1)OCCO2)N1CCOCC1	-17.1%	-3.1%	3.26µM*	-2.9%	-15.0%	-12.7%	1.58µM*	?	?	?	-8.4%
Cc1ccc2nc(Cl)nc(-c3ccccc3)c2c1	4.3%	-3.4%	3.5%	-8.2%	·	-3.5%	·	·	·	·	·
Cc1cccc2c(CC(=O)Nc3ccccc3)noc12	-15.9%	5.1%	16.5%	-0.5%	20.0%	-0.6%	·	·	·	·	·
